From PubChem BioAssay
Calls of active or inactive are those of the source.

How the values were obtained:
[1] = compound effects on lung adenocarcinoma cell viability – A549, calcein-AM fluorescence, 48 h, basal, profiling panel (AID 1162); settings: higher = more signal
[2] = compound effects on differentiated 3T3-L1 adipocyte viability – cell-based, 3T3-L1 adipocytes, calcein-AM fluorescence, 48 h, basal, profiling panel (AID 1163); settings: 3T3-L1 adipocytes viability, higher = more signal
[3] = compound effects on hepatocellular carcinoma cell viability – HepG2, calcein-AM fluorescence, 48 h, basal, profiling panel (AID 1164); settings: higher = more signal
[4] = compound effects on multiple myeloma cell viability – MM1S, calcein-AM fluorescence, 48 h, basal, profiling panel (AID 1165); settings: higher = more signal;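 also: viability of MM1S multiple myeloma cells under basal unstimulated conditions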
[5] = calcein-AM signal in unstimulated myeloma cells – cell-based, calcein-AM fluorescence, 48 h, PK04 Diversity Set, profiling panel (AID 1166); settings: RPMI8226 myeloma viability, higher = more signal;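 also: cells grown under basal conditions without added stimulus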
[6] = JC-1 mitochondrial signal, unstimulated HepG2 cells – cell-based, JC-1 fluorescence, 24 h, 100 nL compound, profiling panel (AID 1167); settings: HepG2 mitochondrial potential, higher = more signal
[7] = JC-1 mitochondrial signal, unstimulated adipocytes – cell-based, JC-1 fluorescence, 3T3-L1 adipocytes, 24 h, 100 nL compound, profiling panel (AID 1168); settings: JC-1 mitochondrial fluorescence, higher = more signal, called active from +8 up or from −8 down
[8] = JC-1 mitochondrial signal, unstimulated myeloma cells – cell-based, JC-1 fluorescence, RPMI8226, 24 h, 100 nL compound, profiling panel (AID 1169); settings: JC-1 mitochondrial potential fluorescence, higher = more signal
[9] = JC-1 mitochondrial signal, unstimulated MM1S myeloma – cell-based, JC-1 fluorescence, 24 h, 100 nL compound, profiling panel (AID 1170); settings: MM1S mitochondrial potential, higher = more signal
[10] = resazurin metabolic signal in A549 cells – cell-based, resazurin fluorescence, 24 h, PK04 Diversity Set, profiling panel (AID 1171); settings: A549 viability, higher = more signal, called active from +8 up or from −8 down
Also: test concentration not given here.

Compound | z-score [1] | z-score [2] | z-score [3] | z-score [4] | z-score [5] | z-score [6] | z-score [7] | z-score [8] | z-score [9] | z-score [10]
COC(=O)C[C@@H]1C[C@H](C)[C@]2(O1)C(=O)N(Cc1ccccc1)c1ccc(NC(C)=O)cc12 | -0.0958 | 0.663 | -0.258 | 0.186 | -0.804 | -0.0913 | -0.551 (inactive) | -0.183 | 0.229 | -0.982 (inactive)
CC(C)(C)N1CC=CC23O[C@@H]4C=CCOC(=O)[C@@H]4[C@H]2C(=O)N(CCCCCO)[C@@H]3C1=O (stereo not given in full) | -0.52 | 0.468 | -0.542 | -0.341 | 0.606 | -0.667 | -0.173 (inactive) | 0.828 | 0.388 | -1.08 (inactive)
CC(C)N1C(=O)c2ccccc2[C@@H](C(=O)NCCCN(C)C)[C@@H]1c1ccc(CO)cc1 | 0.177 | 1.46 | 0.0397 | 0.551 | -0.981 | 1.09 | -0.205 (inactive) | 0.75 | 0.499 | -0.565 (inactive)
CC(C)C[C@@H]1NC(=O)[C@@H]2C[C@H](C(=O)NCCCCCC[N+](C)(C)C)[C@H](c3ccc(O)cc3)N2C1=O | -0.633 | -0.77 | 0.145 | 0.305 | 0.996 | -0.595 | 0.566 (inactive) | -0.815 | -0.39 | 0.0131 (inactive)
CC(C)N1CC=CC23O[C@@H]4C=CCOC(=O)[C@@H]4[C@H]2C(=O)N(CCO)[C@@H]3C1=O (stereo not given in full) | -0.237 | 0.253 | -0.166 | 1.07 | -0.761 | -0.38 | 0.0611 (inactive) | 0.223 | -0.797 | 0.336 (inactive)
O=C1O[C@H](c2ccccc2)[C@H](c2ccccc2)N2[C@H]1[C@@H](C(=O)Nc1nc3ccccc3s1)[C@]1(C(=O)Nc3ccccc31)[C@H]2c1ccc(O)cc1 | -0.167 | 0.657 | -1.99 | -3.38 | -4.51 | -3.78 | 0.032 (inactive) | -1.12 | -0.564 | -0.358 (inactive)
CCOC(=O)C[C@H]1[C@H](OC(=O)c2ccc(-c3ccccc3)cc2)[C@@H](NC(=O)Cc2ccc(OC)cc2)c2cc(OCCCO)ccc2N1C(=O)c1ccc2ccccc2n1 | -0.315 | -0.357 | 0.143 | -0.514 | -0.129 | 0.176 | 0.824 (inactive) | 0.0708 | -0.625 | 0.596 (inactive)
C=C(CCCC)/C(=C/C[C@H](OC(C)=O)c1ccc(CO)o1)c1cnc2ccccc2c1 | 0.0278 | -0.229 | 0.311 | -2.01 | -0.889 | -1.04 | -0.779 (inactive) | -0.143 | -0.238 | 0.398 (inactive)
COC(=O)c1ccc(C23CC2(C(NP(=O)(c2ccccc2)c2ccccc2)c2ccccc2)C3)cc1 (stereo not given) | 0.766 | 0.406 | 1.48 | -2.06 | -3.34 | 3.7 | 0.711 (inactive) | -0.369 | -1.45 | -0.416 (inactive)
COCCOC(=O)N1C(=O)[C@@]2(c3cc(C#CCCO)ccc31)[C@H](C(=O)NC[C@H](O)c1ccccc1)[C@H]1C(=O)O[C@H](c3ccccc3)[C@H](c3ccccc3)N1[C@@H]2c1ccc(O)cc1 | 0.292 | 0.0669 | 0.289 | 0.715 | 0.568 | 0.467 | -0.734 (inactive) | 0.571 | -0.446 | 0.224 (inactive)
Cc1ccc(S[C@]2(C(=O)NCc3ccccc3)CC(=O)N(Cc3ccccc3Cl)[C@@H]2c2ccc(CO)cc2I)cc1 | 0.34 | 1.13 | -0.0653 | -1.73 | -1.65 | -0.44 | 0.376 (inactive) | -0.0557 | -2.15 | 1.6 (inactive)
COC(=O)[C@@]1(Cc2ccccc2)N=C(c2ccc(OCCCO)cc2)O[C@H]1c1ccccc1N=[N+]=[N-] | 0.119 | 0.113 | -2.06 | -3.35 | -4.04 | 1.12 | -0.528 (inactive) | -1.11 | -0.896 | -1.83 (inactive)
O=C1O[C@H](c2ccccc2)[C@H](c2ccccc2)N2[C@H]1[C@@H](C(=O)O)[C@]1(C(=O)Nc3ccc(C#CC4(O)CCCCCC4)cc31)[C@H]2c1ccc(OCCO)cc1 | 0.82 | 0.287 | 0.293 | -1.99 | -0.216 | -1.82 | -1.07 (inactive) | -0.559 | -0.683 | -0.0693 (inactive)
O=C1N(CCS(=O)(=O)c2ccccc2)c2ccccc2C[C@@]12COC(c1ccc(OCCCO)cc1)=N2 | -0.683 | 0.294 | -1.48 | -2.06 | -0.517 | -2.09 | 0.7 (inactive) | -1.06 | -0.554 | -0.455 (inactive)
C[C@]1(C(=O)NCc2ccccc2)c2ccccc2C(=O)N(Cc2ccc(OC(F)(F)F)cc2)[C@H]1c1ccc(CO)cc1 | 1.84 | 1.12 | 1 | 0.318 | 0.346 | 3.56 | 0.777 (inactive) | -0.584 | -0.0466 | 1.46 (inactive)
COCC1=C2[C@@H](CCc3ccccc3)OB(O)C[C@@H]2[C@@H]2C(=O)N(Cc3ccccc3)C(=O)[C@@H]2C1 | 0.0476 | 0.873 | 0.128 | -1.51 | -0.138 | -1.59 | -0.897 (inactive) | -0.812 | 0.24 | 0.21 (inactive)
O=C1O[C@@H](c2ccccc2)[C@@H](c2ccccc2)N2[C@@H](c3ccccc3OCCO)[C@]3(C(=O)Nc4ccc(C#CC5(O)CCCCCC5)cc43)[C@@H](C(=O)Nc3nc4ccccc4s3)[C@H]12 | -1.49 | 0.601 | -3 | -3.22 | -4.17 | -2.67 | 2.71 (inactive) | -0.863 | -1.41 | -1.34 (inactive)
O=C(OCCF)C1=CCC(c2cccc(Cl)c2)O1 (stereo not given) | 0.558 | -0.0426 | 0.303 | 1.17 | 0.669 | 0.89 | 1.15 (inactive) | -1.07 | -0.157 | -0.61 (inactive)
O=C(O)[C@H]1C[C@H]2C(=O)NCC(=O)N2[C@H]1c1ccc(O)cc1 | 1.14 | 0.108 | 0.752 | -2.55 | -0.593 | 2.37 | -0.262 (inactive) | -0.629 | -1.43 | 0.672 (inactive)
NC(=O)NCC#Cc1ccc2c(c1)[C@]1(C(=O)N2)[C@H](C(=O)NC[C@H](O)c2ccccc2)[C@H]2C(=O)O[C@H](c3ccccc3)[C@H](c3ccccc3)N2[C@@H]1c1ccc(O)cc1 | 0.423 | -1.13 | -0.284 | -1.32 | 0.579 | -3.36 | -2.46 (inactive) | -1.16 | -1.49 | -0.471 (inactive)
COCCOC(=O)N1C(=O)[C@@]2(c3ccccc31)[C@H](C(=O)NC[C@H](O)c1ccccc1)[C@H]1C(=O)O[C@H](c3ccccc3)[C@H](c3ccccc3)N1[C@@H]2c1ccc(OCCO)cc1 | -0.656 | 1.13 | -0.655 | -0.233 | -0.773 | 0.546 | 0.843 (inactive) | -0.598 | -0.295 | 0.377 (inactive)
COCCOC(=O)N1C(=O)[C@@]2(c3cc(C#CCC(C(=O)OC)C(=O)OC)ccc31)[C@H](c1ccccc1OCCO)N1[C@H](c3ccccc3)[C@H](c3ccccc3)OC(=O)[C@H]1[C@@H]2C(=O)N1CCc2cc(OC)c(OC)cc2C1 | 0.178 | 1.76 | -0.821 | -0.906 | -0.756 | -0.0323 | 2.21 (inactive) | -0.833 | -0.702 | 1.34 (inactive)
CS(=O)(=O)CCOC(=O)C1=CC(c2ccc(CO)cc2)=CC(C2CC2)N(Cc2cc3c(cc2Br)OCO3)C=C1C(=O)OCCS(C)(=O)=O (stereo not given) | -0.261 | -0.14 | 1.04 | -2.68 | -2.41 | 2.99 | 0.253 (inactive) | -0.787 | -1.8 | -1.14 (inactive)
COc1ccc(CCNC(=O)[C@@H]2c3ccccc3C(=O)N(Cc3ccc(OC(F)(F)F)cc3)[C@H]2c2ccc(CO)cc2)cc1 | 0.843 | 0.614 | -1.01 | -2.39 | -1.99 | 1.14 | -0.0731 (inactive) | 0.118 | -0.23 | 0.619 (inactive)
CCN(CC)c1ccc(N2CC=CC34O[C@@H]5/C=C\CCCOC(=O)C5[C@H]3C(=O)N(C(CO)C(C)C)[C@@H]4C2=O)cc1 (stereo not given in full) | -0.0889 | 0.102 | 0.825 | 0.905 | -0.62 | -0.243 | -0.0916 (inactive) | 0.139 | -0.26 | -0.506 (inactive)
C[C@H]1NC(=O)[C@H](Cc2ccccc2)NC(=O)[C@@]23C(=O)N[C@@H](Cc4ccccc4)C2[C@H](C)[C@@]2(C)O[C@H]2C3/C=C/C/C=C\CNC1=O (stereo not given in full) | 1.1 | 0.827 | 0.514 | -0.0775 | -1.27 | 0.542 | 0.342 (inactive) | 0.0827 | 0.782 | 0.229 (inactive)
COC(=O)[C@@]1(Cc2ccccc2N=[N+]=[N-])COC(c2ccc(OCCCO)cc2)=N1 | -0.851 | -1.01 | -0.388 | -3.53 | -2.82 | -0.472 | -0.605 (inactive) | -0.125 | -0.0849 | 0.468 (inactive)
COCCCNC(=O)[C@@]1(C)c2ccccc2C(=O)N(Cc2cc(C(F)(F)F)cc(C(F)(F)F)c2)[C@H]1c1ccc(CO)cc1 | -0.0997 | -0.872 | 0.771 | 0.384 | -0.509 | 1.59 | 1.01 (inactive) | 0.222 | -0.668 | 0.545 (inactive)
CC=CC(O)C1C=CC2C(=O)N(c3ccccc3)C(=O)C2N1Nc1ccc(C(C)C)cc1 (stereo not given) | 0.0409 | 0.146 | 0.645 | -0.0872 | -0.849 | -1.09 | -1.32 (inactive) | -0.467 | -1.08 | -1.65 (inactive)
CCCCC=C[C@@H](NC(=O)c1ccc(C(=O)OC)cc1)c1ccccc1 | -1.19 | -0.87 | -0.721 | -2.31 | -2.6 | -1.33 | -0.346 (inactive) | -0.862 | -1.38 | 3.37 (inactive)
